# Several values for one entry are separate records, joined by “and”; a condition that tells them apart may be missing. Equal values may be shown once. Inconclusive results are not listed. A call without a number means that no potency is given here. The source holds several records for some structures; these can differ, active in one and inactive in another. Activity calls are given as the source filed them. Calls follow the shape of the dose curve; as a rule, active = well fitted cell-killing curve with a large enough effect in the repeat runs; inconclusive = weak or mixed curves, or effect the other way; inactive = no such curve, though single readings can be large or run the other way.
# Assay: qHTS assay to identify small molecule antagonists of the sonic hedgehog signaling (Shh) pathway - cell viability counter screen (AID 1259367); also: nearly all actives have a fitted effect of over 55% in size
# Conditions: NIH/3T3 Gli1-Luc viability, CellTiter-Fluor, 24 h; series mostly up to 92.4 µM; viability change, negative = cytotoxic: at the top concentration
# From the text: National Center for Advancing Translational Sciences [NCATS]
# NIH Chemical Genomics Center [NCGC]
# U.S. Environmental Protection Agency [EPA]
# National Institutes of Environmental Health Sciences [NIEHS]
# National Toxicology Program [NTP]
# U.S. Food and Drug Administration [FDA]
# The sonic hedgehog (Shh) pathway is essential for normal embryonic development. Dysregulation of the Shh pathway can cause severe developmental defects in organs. Therefore chemicals that interfere with the pathway are potential developmental toxicants. A cell line designated 3T3Gli1-Luc (DMB/OARSA/CFSAN/FDA, Laurel, MD), a NIH/3T3 derived clone containing stably integrated Gli1-Luc reporter is used to detect chemical interference of the Shh pathway, by changes in the expression of the firefly Luc gene under the control of the Gli1 transcriptional response element. This cell line was used to screen Tox21 libraries for identifying and prioritizing the potential developmental toxicants that interfere Shh pathway. Conditioned medium-stimulated mode was used to screen for chemicals inhibiting Shh signaling. The cytotoxicity of the compounds was tested in parallel by measuring the cell viability using CellTiter-Fluor assay system (Promega, Madison, WI) in the same wells.
# Tox21 Assay Protocol Summary:
# 3T3 Gli1-Luc cells were dispensed at 2,000 per well in 5uL of culture medium into white solid bottom 1536-well plates (Greiner Bio-One, Monroe, NC) using a Multidrop Combi (Thermo Scientific, Waltham, MA) dispenser. The assay plates were incubated at 37 C and 5% CO2 for 4hr, and then 23nL of compounds dissolved in DMSO and positive control were transferred using a Pintool station (Wako, San Diego, CA). The compound transfer was followed by the addition of 1ul conditioned medium or assay buffer using two separate tips of Flying Reagent Dispenser (FRD, Aurora Discovery, San Diego, CA). The assay plates were incubated at 37C and 5% CO2 for 24hr. For viability read, after 23hr of compound treatment, 1uL of CellTiter-Fluor reagent (Promega Corporation, Madison, WI) was added to each well of the assay plates using Flying Reagent Dispenser (FRD, Aurora Discovery, San Diego, CA) and incubated the assay plates at 37C for 1hr. The fluorescence signal was quantified using a ViewLux plate reader (Perkin Elmer, Shelton, CT).
# Potency is read from the fitted curve at half-maximal effect.
Structure (SMILES),Potency,"viability change, negative = cytotoxic"
CCC(C)c1ccc(O)cc1 (stereo not given),inactive,
CCC(CC)Nc1c([N+](=O)[O-])cc(C)c(C)c1[N+](=O)[O-],inactive,
CC(C)C(=O)OCC(C)(C)C(OC(=O)C(C)C)C(C)C (stereo not given),inactive,
Nc1cccnc1,inactive,
Cc1ccc(OP(=O)(Oc2ccc(C)cc2)Oc2ccc(C)cc2)cc1,inactive,
CCCCN(CC)c1c([N+](=O)[O-])cc(C(F)(F)F)cc1[N+](=O)[O-],inactive,
O=C(CCl)c1ccccc1,inactive,
Cc1cc(C)cc(C)c1,inactive,
CCCCC(CC)COC(=O)c1ccc(C(=O)OCC(CC)CCCC)c(C(=O)OCC(CC)CCCC)c1 (stereo not given),inactive,
c1nc[nH]n1,inactive,
CC(C)(c1cc(Cl)c(O)c(Cl)c1)c1cc(Cl)c(O)c(Cl)c1,inactive,
c1cc(OCC2CO2)ccc1Cc1ccc(OCC2CO2)cc1 (stereo not given),61.1 µM (active),
CCOC(=S)S,30.6 µM (active) and 25.9 µM (active),
c1ccc(NNc2ccccc2)cc1,inactive,
O=C(NC(=O)c1c(F)cccc1F)Nc1ccc(Cl)cc1,inactive,
CCC(C)(c1ccc(O)cc1)c1ccc(O)cc1,,-15.7% (inactive)
Cc1cccc(N)c1N,inactive,
Cc1cc(Cl)ccc1OCCCC(=O)O,inactive,
Nc1ccc(Cl)cc1N,,-2.77% (inactive)
C1=Cc2cccc3cccc1c23,inactive,

Structure (SMILES),Potency,"viability change, negative = cytotoxic"
Nn1cnnc1,inactive,
CCCCOCCOP(=O)(OCCOCCCC)OCCOCCCC,inactive,
CC(C)(OOC(C)(C)c1ccccc1)c1ccccc1,inactive,
Oc1cc(Cl)ccc1Oc1ccc(Cl)cc1Cl,31.4 µM (active) and inactive,
N#CC(Br)Br,inactive,
Oc1cc(Cl)ccc1Cl,inactive,
CCN(CC)N=O,inactive,
CCCCCc1cc(O)cc(O)c1,30.6 µM (active),
CCOc1cc(C=O)ccc1O,inactive,
C[C@]12CCC(=O)C[C@@H]1CC[C@@H]1[C@@H]2CC[C@]2(C)[C@@H](O)CC[C@@H]12,inactive,
CC(C)=CC1C(C(=O)OCc2coc(Cc3ccccc3)c2)C1(C)C (stereo not given),,-5.51% (inactive)
C#CCOS(=O)OC1CCCCC1Oc1ccc(C(C)(C)C)cc1 (stereo not given),21.7 µM (active) and 27.3 µM (active),
NC(=S)Nc1ccccc1,inactive,
Nc1c(Cl)cc([N+](=O)[O-])cc1Cl,inactive,
NNC(N)=S,20.1 µM (active) and 61.1 µM (active),
Clc1nc(Cl)nc(Cl)n1,inactive,
c1ccc(N=Nc2ccccc2)cc1,inactive,
CCCCCCOC(=O)c1ccccc1C(=O)OCCCCCC,inactive,
CN(C)c1ccc(C(=O)c2ccc(N(C)C)cc2)cc1,inactive and 21.7 µM (active),
CCOP(=S)(OCC)O/N=C(\C#N)c1ccccc1,inactive,
